# EWS-Fli block – EWS/Fli-driven NR0B1 reporter inhibitors, primary screen, A673 cells, NR0B1 luciferase, luminescence, MLPCN library; viability-normalised; inhibition, % at 12.6 µM; actives 0.67% (n = 350,000);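 active means mean inhibition of at least 50% after viability correction, with every replicate also passing that limit; inconclusive means mean reaches 50% but only one of two replicates passes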;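 further: firefly luciferase signal divided by Alamar Blue viability fluorescence both relative to DMSO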
# miR122 inh – miR-122 Renilla sensor signal increase in Huh7, primary screen, miR-122 inhibitor project, cell-based, single point, plate reader | Huh7 miR-122 Renilla luciferase sensor, 48 h; neutral wells = 0, positive control = 100 | activation (reporter increase), % at 12.5 µM | actives 0.3% (n = 340,000) | AID 602342, 2012;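 active means mean replicate activation score at least 90 and every replicate individually at or above 90; inconclusive means only one of the two criteria met; inactive means neither criterion met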;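 further: higher luciferase means less miR-122 activity so hits act as miR-122 inhibitors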
# GSIS activator – GLuc luminescence reporter in INS-1E cells, primary screen for activators of glucose-dependent secretion of insulin. INS-1E GLuc reporter insulin secretion, 2-3 h. activation, % at 16.6 µM. actives 0.61% (n = 370,000). AID 743287, 2014;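 active means lowest replicate activation of at least 40%, so every replicate reaches that level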;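 further: 0% = median of neutral control wells and 100% = median of IBMX positive control wells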
# Statin myotox sup – suppressors of statin myotoxicity in C2C12 myotubes, primary screen, cell-based, single point, plate reader; C2C12 myotubes + simvastatin, ATP luminescence, 48 h; scaled: DMSO 0, geranylgeraniol control 100; rescue of ATP level, % at 7.49 µM; actives 0.78% (n = 330,000);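 active means mean ATP rescue above about 67%, or every replicate alone reaching that limit, limit read from the data, passing the limit was not always enough; inconclusive means no clear call, values can overlap the other calls; inactive means mean under the limit and some replicate under it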;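 further: myotubes were challenged with 10 µM simvastatin during compound exposure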
# HIV Env fusion – inhibitors of HIV-1 Env-driven cell-cell fusion, primary screen, HeLa-JRFL effector, CEM21 target cells, luciferase. inhibition, % at 12.3 µM. actives 1.1% (n = 360,000);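 active means mean replicate inhibition score of at least 50 and every replicate individually at or above 50; inconclusive means only one of the two criteria met; inactive means mean below 50 and not all replicates reaching 50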;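 further: 0% = plate neutral controls and 100% = maraviroc near 300 nM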
# PAX8 inh HTS – inhibitors of PAX8-driven TPO luciferase reporter, primary screen, RMG-I cells, single concentration | SteadyGlo, 24 h | inhibition, % at 12.6 µM | actives 1.2% (n = 360,000) | AID 652154, 2013;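 active means mean replicate inhibition at least 60% with every replicate also reaching 60%; inconclusive means only one of the two criteria is met; inactive means mean below 60% and not all replicates reaching 60%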;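 further: luciferase light reporting Pax8 driven TPO promoter activity; plate controls were median of neutral control wells for no effect and mitoxantrone controls for full effect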
# Active calls of the source: *; ? = inconclusive; . = not tested or not shown; [ ] = another dose, or the depositor's remark. Sampled rows, rich in hits. Any-hit rate of the full collection: about 3.1%.
SMILES,EWS-Fli block,miR122 inh,GSIS activator,Statin myotox sup,HIV Env fusion,PAX8 inh HTS
C[C@H]1CN([C@@H](C)CO)C(=O)Cc2cc(NC(=O)CCC(F)(F)F)ccc2O[C@H]1CN(C)S(=O)(=O)c1ccc(Cl)cc1,56*,79[16.7 µM],-15,-207,-271[16.7 µM],?
O=C(c1cc(F)c(F)cc1Cl)N1CCOCC1,.,-4,.,.,-129,3
O=C(CCl)Nc1cc2[nH]c(=O)[nH]c2cc1Br,?,.,13,.,4,91*
Cc1ccc(S(=O)(=O)Nc2ccc3c(c2)CC(=O)N([C@@H](C)CO)C[C@H](C)[C@H](CN(C)C(=O)Nc2ccc4c(c2)OCO4)O3)cc1,-17,8[16.7 µM],2,24,-5[16.7 µM],-13
C[C@H]1CN([C@@H](C)CO)C(=O)c2cccc(NC(=O)Nc3ccccc3)c2O[C@H]1CN(C)Cc1ccc(Cl)c(Cl)c1,-22,56[16.7 µM],-36,31,4[16.7 µM],47
N=C(N)c1ccc(N=Nc2c(O)ccc3c2[nH]c2ccccc23)cc1,44,1,47*,.,.,26
CO[C@H]1CN(C)C(=O)c2ccc(NC(=O)c3cnccn3)cc2OC[C@@H](C)N(C)C[C@@H]1C,12,-13[16.7 µM],1,-6,10[16.7 µM],-3
COc1ccc(NC(=O)Nc2ccc3c(c2)C(=O)N([C@@H](C)CO)C[C@@H](C)[C@@H](CN(C)Cc2ccc(C(F)(F)F)cc2)OCCCC[C@H](C)O3)cc1,-1,-3[16.7 µM],-17,38,9[16.7 µM],72*
CS(=O)(=O)N(CC(=O)Nc1ccc(CC#N)cc1)c1ccc(C23CC4CC(CC(C4)C2)C3)cc1,-15,-2,-10,26,.,.
COc1ccc(OC)c(CNS(=O)(=O)c2cc(-c3cc(C)no3)ccc2OC)c1,.,13,27,4,3,3
CCOC(=O)CSc1nc(Cc2ccccc2)nc2ccccc12,-9,.,19,.,56*,-6
C[C@H]1CCCCO[C@H](CN(C)Cc2ccc3c(c2)OCO3)[C@@H](C)CN([C@@H](C)CO)C(=O)c2cc(NC(=O)Nc3ccc(C(F)(F)F)cc3)ccc2O1,75*,-24[16.7 µM],9,.,?,67*
O=C(N/N=C(\c1ccccc1)c1cccnc1)c1ccc(O)cc1,0,-4,21,6,.,-11
Cc1ccc(-c2cc(C(=O)N/N=C/C(Br)=C/c3ccccc3)n[nH]2)o1,6,.,-13,.,-1,74*
C[C@H]1CN([C@@H](C)CO)C(=O)Cc2cc(NC(=O)CCCCCC(=O)Nc3ccccc3N)ccc2O[C@@H]1CN(C)Cc1ccc(Oc2ccccc2)cc1,23,-8[16.7 µM],14,102*,21[16.7 µM],-26
COc1ccc(CCN2CCC(Nc3nc4ccccc4n3Cc3ccc(F)cc3)CC2)cc1,33,1,25,-106,-7,74*
O=C(Nc1sc2c(c1C(=O)O)CCC2)c1cccs1,.,202*,.,-7,.,.
COc1ccc(NS(=O)(=O)c2cccc(C(=O)NNC(=O)c3cc(C)oc3C)c2)cc1,-9,.,-20,.,26,4
C[C@H]1CN([C@@H](C)CO)C(=O)c2cc(NS(=O)(=O)c3ccc(Cl)cc3)ccc2O[C@H]1CN(C)C(=O)NC1CCCCC1,12,-6[16.7 µM],-17,1,.,3
Cc1[nH]n(-c2ccc(Cl)cc2)c(=O)c1C=NC12CN3CN(CN(C3)C1)C2,7,.,-10,.,.,81*
C[C@@H](NC(=O)[C@H]1[C@H](CO)[C@H]2Cn3c(cccc3=O)[C@H]2N1CC1CC1)c1ccccc1,3,-1[16.7 µM],4,-1,.,.
Cc1[nH]c2ccccc2c(=O)c1SC(F)(F)C(F)C(F)(F)F (configuration not stated),.,-2,.,104*,.,.
C[C@H]1CCCCO[C@H](CN(C)Cc2ccccc2)[C@@H](C)CN([C@@H](C)CO)C(=O)c2cc(N(C)C)ccc2O1,1,9[16.7 µM],-9,9,17[16.7 µM],-1
Cc1noc(C)c1S(=O)(=O)N(C)C[C@H]1OCCCC[C@@H](C)Oc2ccc(NS(=O)(=O)c3ccc(Cl)cc3)cc2C(=O)N([C@@H](C)CO)C[C@@H]1C,13,-2[16.7 µM],-14,.,7[16.7 µM],88*
CCCCCCCCCCOC(=O)Cn1c(COc2ccc(Cl)cc2)[n+](C)c2ccccc21,35,.,207*,-67,24,3
SMILES,EWS-Fli block,miR122 inh,GSIS activator,Statin myotox sup,HIV Env fusion,PAX8 inh HTS
Cc1c(C(=O)Nc2nccs2)sc2nc(-c3cccs3)cc(C(F)(F)F)c12,.,-2,.,-12,57*,.
COc1cccc(C(=O)Nc2cc(C)on2)c1,-79,-9,-2,1,-25,-140
CCc1nc(N2CCCCC2)c2oc3ccccc3c2n1,.,14,.,1,69*,.
COCc1cc(C)nc(N2CCN(c3ccccc3)CC2)c1C#N,.,0,.,-2,-73,.
COc1ccc(NS(=O)(=O)c2cc(C)ccc2NC(=O)c2cc(C)oc2C)cc1,.,404*,.,-101,.,.
C[C@H](CO)N1C[C@H](C)[C@H](CN(C)C(=O)Nc2ccc3c(c2)OCO3)OCCCC[C@H](C)Oc2ccc(NS(=O)(=O)c3cccs3)cc2C1=O,-13,5[16.7 µM],0,33,-102[16.7 µM],-7
COc1ccc(CN(C)C[C@H]2OCCCC[C@@H](C)Oc3ccc(NS(=O)(=O)c4ccc(OC)cc4)cc3C(=O)N([C@H](C)CO)C[C@@H]2C)cc1,5,22[16.7 µM],-5,.,-12[16.7 µM],-7
Cc1cc(C(=O)NC2CCCc3c2cnn3-c2ccc(C)c(C)c2)nc(C)n1 (configuration not stated),.,-6,-31,-9,8,35
CO[C@H]1CN(C)C(=O)c2ccc(NC(=O)C3CC3)cc2OC[C@@H](C)N(C(=O)c2ccccc2)C[C@@H]1C,3,.,5,2,.,6
Cc1ccc(S(=O)(=O)Nc2ccc3c(c2)CC(=O)N([C@H](C)CO)C[C@H](C)[C@H](CN(C)Cc2ccc(C(=O)Nc4ccccc4N)cc2)O3)cc1,45,229*[16.7 µM],12,-14,-38[16.7 µM],18
N/C(=N\OC(=O)c1ccc2ccccc2c1)c1ccccn1,80*,-10,6,-20,8,75*
O=C1CCCC2=C1C(c1ccc(O)c(O)c1)Nc1ccc3ncccc3c12 (configuration not stated),2,.,7,-1,4,0
Cc1cccc2sc(NC(=O)CN(C)S(=O)(=O)c3ccc(Br)s3)nc12,.,-1,-21,100*,.,.
CCC(=O)Nc1ccc2c(c1)C(=O)N(C)C[C@@H](OC)[C@@H](C)CN(Cc1cccc(F)c1)[C@H](C)CO2,7,.,-9,14,.,15
CC(=O)Nc1cc(-c2nn(C)c(=O)c3ccccc23)ccc1N1CCOCC1,.,-2,.,106*,-16,.
C[C@@H]1CN([C@H](C)CO)C(=O)c2cc(NC(=O)Nc3ccc4c(c3)OCO4)ccc2O[C@@H]1CN(C)C,0,-1[16.7 µM],15,1,.,29
